Source: PubChem BioAssay AID2314 (National Center for Advancing Translational Sciences (NCATS), 2010)
Out of some 300,000 compounds screened, about 37,000 (12%) were called active. No stated cut-off is given here; in the data, active means max response mostly above about 13% (no sharp cut-off); inactive means mostly below about 14%. What follows is part of a selection rich in actives, with near analogues and random picks from the rest.

assay: Cycloheximide Counterscreen for Small Molecule Inhibitors of Shiga Toxin; conditions: cell reporter, cycloheximide protein synthesis inhibition counterscreen; active compounds read high; further: read at 38.3 µM for the half of the compounds with a filed dose; 0% is about no effect

| Structure (SMILES) | max response |
| --- | --- |
| O=S(=O)(c1cc(Cl)ccc1Cl)N1CCN(Cc2ccco2)CC1 | -2.5% (inactive) |
| N#C/C(=C(/O)Cc1cccc2ccccc12)c1nc2ccccc2s1 | -8.33% (inactive) |
| Cc1ccnc(NC(=O)CCNS(=O)(=O)c2ccc(C)c(C)c2)c1 | 47.8% (active) |
| O=C(Nc1ccnn1C1CCN(C/C=C/c2ccc(F)cc2)CC1)C1CCCC1 | -1.88% (inactive) |
| Cc1ccsc1/C=N/Nc1ccc(Cl)nn1 | 14% (active) |
| Cc1cccc(NS(=O)(=O)c2ccc(-c3cnc(C4CC4)o3)cc2)c1 | -3% (inactive) |
| COC(=O)[C@@H]1CC[C@H](C)[C@@H](c2ccc(C)cc2)N1C(=O)c1ccc(/C=N/O[C@H](C)c2cn([C@@H]3COC[C@H]3O)nn2)cc1 | -2.13% (inactive) |
| O=C(c1ccncc1)c1ccc([N+](=O)[O-])cc1 | -4.87% (inactive) |
| C[C@H]1CCC[C@@]2(C)CCCC[C@]12O | 12.1% (inactive) |
| CC(=O)Nc1ccc(NC(=O)CN2C(=O)COc3ccc(S(=O)(=O)N4CCCCC4)cc32)cc1 | -11.2% (inactive) |
| Cc1ccc(/C=C2/SC(=S)N(CCC(=O)NCCCN3CCOCC3)C2=O)cc1 | 11.5% (active) |
| O=C(Cc1cc(=O)[nH][nH]1)N/N=C/c1ccccc1[N+](=O)[O-] | -3.9% (inactive) |
| Cc1ccccc1C1=NC(C(F)(F)F)(C(F)(F)F)c2c(n(-c3ccc(F)cc3)c(=O)[nH]c2=O)N1 | -1.61% (inactive) |
| CN(C)/C=C(/C(=O)c1ccc(F)cc1)S(=O)(=O)c1ccc(F)cc1 | 27.7% (active) |
| Cc1cccc(C(=O)Nc2nnc(Cc3c[nH]c4ccccc34)s2)c1 | 3.09% (inactive) |
| Cc1csc(Nc2ccc(Cl)cc2)[n+]1-c1ccc(Cl)cc1 | 8.25% (inactive) |
| NC(=O)c1ccc(N2CCOCC2)nc1 | 3.99% (inactive) |
| CCC(=O)c1cn(CCOc2ccccc2OC)c2ccccc12 | 3.68% (inactive) |
| COc1ccc2[nH]c(=O)c(C3c4cc(OC)c(OC)cc4CCN3C(=O)c3ccco3)cc2c1 (stereo unspecified) | -3.91% (inactive) |
| CC(=O)NC(Cc1ccc(F)c(F)c1)C(=O)NC1CCN(c2nnnn2-c2ccccc2)CC1 (stereo unspecified) | -1.76% (inactive) |
| CC(=O)Nc1ccc(S(=O)(=O)NCC2CCC(C(=O)NCCc3ccccc3)CC2)cc1 (stereo unspecified) | -1.06% (inactive) |
| COc1ccc(N2CCN(C(=O)c3ccc4c(Cl)c5c(nc4c3)CCCC5)CC2)cc1 | -3.2% (inactive) |
| c1ccc(-n2ncc3c2ncn2c(C4CCCCC4)nnc32)cc1 | -1.23% (inactive) |
| COc1cccc(N(C(=O)C2COc3ccccc3O2)C(C(=O)NC2CCCCC2)c2ccc(O)cc2)c1 (stereo unspecified) | 8.69% (inactive) |

| Structure (SMILES) | max response |
| --- | --- |
| Cc1cccc(NC(=O)c2nc[nH]c2C(=O)NCC(=O)OCc2ccccc2)c1 | 1.03% (inactive) |
| COc1ccc(CCN2C(=O)CC(N3CCC(C(N)=O)CC3)C2=O)cc1OC (stereo unspecified) | 3.18% (inactive) |
| Cc1ccc(NC(=O)c2ccc(Oc3ncccn3)cc2)cc1 | 32.1% (active) |
| COc1ccc(OCC(=O)Nc2ccc(NC(=O)c3ccco3)c(C)c2)cc1 | 6.17% (inactive) |
| CN(c1ccccc1)c1nc(N)c([N+](=O)[O-])c(NCc2ccco2)n1 | 1.96% (inactive) |
| COCCCn1c(SCC(=O)NC2CCCC2)nnc1-c1ccccc1 | -2.3% (inactive) |
| Cc1cc(=O)oc2cc(OCC3CC(c4ccccc4Cl)=NO3)ccc12 (stereo unspecified) | 13.7% (inactive) |
| CCc1ccc(OCC(O)CN2CCN(CCO)CC2)cc1 (stereo unspecified) | -1.22% (inactive) |
| COc1ccc(Nc2ncnc3ccc(Br)cc23)c(OC)c1 | 26.7% (active) |
| COc1ccc(/C=C2\SC(=O)N(CCC(=O)NC3CCS(=O)(=O)C3)C2=O)cc1 (stereo unspecified) | 27.8% (active) |
| CN1/C(=C\C(=O)c2oc3ccccc3c2N)C(C)(C)c2ccccc21 | 5.01% (inactive) |
| COc1ccc(CNc2ncnc3ccccc23)cc1 | -4.12% (inactive) |
| O=C(NC1CC1)c1ccc2c(c1)NC(=O)c1ccccc1S2 | 0.906% (inactive) |
| O=C1CSC2=NCN(c3ccccc3)CN12 | 1.46% (inactive) |
| CCCCn1c(=S)[nH]c2cc(S(=O)(=O)N3CCCCC3)ccc21 | -3.25% (inactive) |
| O=C(Nc1cnccn1)c1cccnc1 | -3.29% (inactive) |
| CCCCOP(=O)(c1ccc(N(C)C)cc1)C(O)c1cc(OC)ccc1OC (stereo unspecified) | -3.9% (inactive) |
| CC(=O)Nc1ccc(S(=O)(=O)Nc2ccc(-c3ccc4nnc(C)n4n3)cc2)cc1 | -1.66% (inactive) |
| CCN(CC)S(=O)(=O)c1ccc(C)c(NC(=O)COc2ccc(Br)cc2Cl)c1 | -3.99% (inactive) |
| O=c1[nH]n(-c2ccc([N+](=O)[O-])cc2)c(=O)c2ccccc12 | -2.65% (inactive) |
| C/C(=N\Nc1ncc(Cl)cc1Cl)c1ccc(S(=O)(=O)NCc2ccco2)cc1 | 113% (active) |
| COc1cc(OC)c(NS(=O)(=O)c2cn(C)cn2)cc1Cl | -0.545% (inactive) |
| O=[N+]([O-])c1ccccc1/C=C/CN1CCCC(CO)C1 (stereo unspecified) | -1.17% (inactive) |
| O=C(CCCc1ccccc1)NCc1ccccc1 | 28.4% (active) |

| Structure (SMILES) | max response |
| --- | --- |
| Cc1ccccc1-n1cc(CNC(=O)C2CCC(=O)N(C3CC3)C2)cn1 (stereo unspecified) | -1.75% (inactive) |
| COc1ccc(CCNC(=O)c2nnc(CS(=O)(=O)c3ccccc3)o2)cc1OC | -0.612% (inactive) |
| OC(c1nc2ccc(F)cc2[nH]1)C(O)c1nc2ccc(F)cc2[nH]1 (stereo unspecified) | -0.936% (inactive) |
| COc1ccccc1CNS(=O)(=O)CC12CCC(CC1=O)C2(C)C (stereo unspecified) | -1.52% (inactive) |
| CC(=O)c1sc(N/N=C\c2ccc(C)cc2)nc1C | 48.9% (active) |
| CC(C)C(=O)Nc1nnc(SCC(=O)N2C(C)CCCC2C)s1 (stereo unspecified) | 1.12% (inactive) |
| CCN1CCN(C(=O)CN(C)S(=O)(=O)c2ccc(OC)cc2)CC1 | 4.5% (inactive) |
| O=C(NNC(=S)Nc1ccc(Br)cc1Cl)c1ccco1 | 43.8% (active) |
| Cc1ccc(C(=O)CSc2nc3ccccc3c(=O)n2N)o1 | 34.6% (active) |
| CCn1nc(C(=O)OCC(=O)N2c3ccccc3CC2C)c2ccccc2c1=O (stereo unspecified) | -2.9% (inactive) |
| Cc1ccc(C)c(NC(=O)c2cc(-c3cc(C)cc(C)c3O)n[nH]2)c1 | 5.99% (inactive) |
| CCOC(=O)N1CCN(c2c(NCCN3CCN(c4ccccc4F)CC3)c(=O)c2=O)CC1 | -2.33% (inactive) |
| CNS(=O)(=O)c1cccc(C(=O)NCC2CCCCC2)c1 | -3.55% (inactive) |
| COc1ccc(C(=O)Nc2ccccc2C(=O)NCc2ccco2)cc1 | -2.2% (inactive) |
| COc1cc(/C=C(\C#N)c2nc3ccccc3[nH]2)ccc1O | 43.6% (active) |
| CCOc1ccc(N2C(=O)CC(N(CCc3ccc(OC)c(OC)c3)C(=S)Nc3ccccc3)C2=O)cc1 (stereo unspecified) | 8.04% (inactive) |
| Cc1ccsc1/C=C1\SC(N2CCOCC2)=NC1=O | 32.7% (active) |
| CCOC(=O)CSc1nnc(CNc2nc(-c3ccccc3)cs2)n1C | -0.673% (inactive) |
| Cc1cccc(C(=O)Nc2ccc(CC(=O)O)cc2)c1 | -5.6% (inactive) |
| CSc1ccc(/C=N\NC(=O)CC(=O)NC(C)C)cc1 | 1.43% (inactive) |
| COc1ccc(/C=C2\SC(=O)N(CCC(=O)NCCCn3ccnc3)C2=O)cc1 | 18.8% (active) |
| COc1ccc(-c2cc(C(=O)N(C)Cc3ccccc3)c3ccccc3n2)cc1 | 10.1% (inactive) |
| COc1ccc(N(C(=O)c2snc(C(N)=O)c2N)C(C(=O)NC2CCCC2)c2ccc(C)o2)c(OC)c1 (stereo unspecified) | -6.04% (inactive) |
| CCOC(=O)c1cc2n(c1N)-c1ccccc1C2=O | 16.1% (active) |

| Structure (SMILES) | max response |
| --- | --- |
| COc1ccc(C2=NN(C(=O)CCC(=O)O)C(c3cccs3)C2)cc1OC (stereo unspecified) | -1.52% (inactive) |
| CCc1ccc(NC(=O)CC2C(=O)NCCN2C(=S)Nc2ccccc2)cc1 (stereo unspecified) | 5.14% (inactive) |
| Cc1cc(NC(=O)c2cc(-c3cccs3)on2)nn1Cc1ccc(Cl)cc1 | 9.8% (inactive) |
| O=C(NCC1CCC(C(=O)O)CC1)OCc1ccccc1 (stereo unspecified) | -2.25% (inactive) |
| CNC(=O)/C(C#N)=C/c1c(F)cccc1Cl | 15.7% (active) |
| CCn1c(SCC(=O)Nc2ccc3c(c2)OCCO3)nnc1-c1ccncc1 | 2.74% (inactive) |
| Cc1cccc(C(=O)N2CCCC(Nc3ccc(C(C)C)cc3)C2)n1 (stereo unspecified) | 17.8% (inactive) |
| NS(=O)(=O)c1ccc(NC(=O)COC(=O)c2c3c(nc4ccccc24)/C(=C\c2ccc4c(c2)OCO4)CCC3)cc1 | 42.8% (active) |
| CCn1c(SCC(=O)N/N=C/C=C/c2ccccc2[N+](=O)[O-])nnc1-c1ccccc1 | 8.3% (inactive) |
| Cc1ccc(C(=O)NCCc2nnc(SCC(=O)Nc3cccc(C(=O)O)c3)n2C)cc1 | -0.755% (inactive) |
| Cc1c(OC(C)C(=O)NCC2CCC(C(=O)O)CC2)ccc2c1oc(=O)c1ccccc12 (stereo unspecified) | -1.17% (inactive) |
| CN(c1ccc(OCC(=O)OCC(=O)Nc2cccc([N+](=O)[O-])c2)cc1)S(=O)(=O)c1ccc(F)cc1 | 5.41% (inactive) |
| Cc1ccc(O)c(/C=N/NC(=O)COc2ccc3c(C)cc(=O)oc3c2)c1 | -8.1% (inactive) |
| CCOC(=O)/C(=N\Nc1cc(Cl)ccc1Cl)N1CCN(C)CC1 | -1.84% (inactive) |
| Nc1nc(-c2sc3nc4c(cc3c2N)CCCC4)nc(N2CCOCC2)n1 | 17.7% (active) |
| O=c1[nH]c(CCl)nc2cc(-c3ccc(Cl)cc3)sc12 | 3.01% (inactive) |
| Cc1cc(-c2nc(C)c(-c3nnc(SCC(=O)Nc4ccccc4)n3C)s2)no1 | -3.06% (inactive) |
| CS(=O)(=O)c1ccc(Cl)c(NC(=O)Nc2ccccc2)c1 | -1.05% (inactive) |
| Cc1ccc(S(=O)(=O)NCc2cn3ccsc3n2)c(C)c1 | 2.86% (inactive) |
| COc1cc(/C=C2\C(=N)N3N=C(CC(=O)N4CCOCC4)SC3=NC2=O)cc(OC)c1OC | -8.71% (inactive) |
| CN1CCC(=O)N([C@H](CO)Cc2ccccc2)CC1 | 1.38% (inactive) |
| Cc1cc(C)nc(S/C=C/C(=O)c2ccccc2)n1 | 109% (active) |
| O=C(NCCCc1ccccc1)C1CCC(=O)N(CCc2ccc(Cl)cc2)C1 (stereo unspecified) | 12% (active) |
| COc1ccc(OC)c(S(=O)(=O)n2c([N+](=O)[O-])cnc2C)c1 | 1.29% (inactive) |
